We go through 22 molecules from PubChem BioAssay (EPA / NIEHS).

The target of test [1] is Retinoic acid receptor RXR-alpha (Homo sapiens) (UniProt P19793). As to the kind of experiment: OT_NURR1_NURR1RXRa_1440: Odyssey Thera (OT) 24-hour HEK293T Protein Complementation Assay for Nurr1/retinoid X receptor (RXR) (AID 2283386). Summed up:
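HEK293T cells were dosed with compound and read 24 h later by fluorescence intensity in a protein-fragment complementation format, where Nurr1–RXRα interaction reconstitutes a split reporter. Activity was fitted as gain of signal relative to DMSO baseline.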

In test [2] the target is Peroxisome proliferator-activated receptor gamma (Homo sapiens) (UniProt P37231). As to the kind of experiment: OT_PPARg_PPARgSRC1_1440: Odyssey Thera (OT) 24-hour Protein-Complementation Assay for Peroxisome Proliferator-activated Receptor Gamma/ SRC-1 Co-activator (AID 2283388). Summed up:
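HEK293T cells transiently transfected with PPARg and SRC-1 fused via (Gly4Ser)2 linker to split Venus YFP fragments (IFP1/IFP2) were dosed 24 h; fixed, Draq5-stained, imaged at 488/635 nm; nuclear/cytoplasmic fluorescence ratio scored versus DMSO baseline, gain-of-signal.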

Test [3] is described as follows: CEETOX_H295R_OHPREG: CeeTox H295R High-throughput Steroidogenesis Assay for OH-Pregnenolone (OHPREG) (AID 2283434; active = hit-call score of the fitted dose curve at least 0.9, where 1 is the maximum; inactive = score below 0.9). To be noted: actives raise or lower the signal. The method in brief:
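H295R cells pre-stimulated 48 h with 10 uM forskolin, then exposed 48 h to chemical in 0.1% DMSO. 17alpha-hydroxypregnenolone in medium quantified by MTBE extraction and HPLC-MS/MS; bidirectional fit versus DMSO, viability checked by MTT.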

Test [4] can be described thus: CEETOX_H295R_OHPROG: CeeTox H295R High-throughput Steroidogenesis Assay for OH-Progesterone (OHPROG) (AID 2283435; active = hit-call score of the fitted dose curve at least 0.9, where 1 is the maximum; inactive = score below 0.9). The conditions noted are these: actives raise or lower the signal. Summed up:
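H295R human adrenal cells were prestimulated 48 h with 10 uM forskolin, then exposed 48 h to test chemical (0.1% DMSO final). 17alpha-hydroxyprogesterone in medium was measured by HPLC-MS/MS after MTBE extraction; bidirectional fitting vs DMSO.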

Test [5] is described as follows: CEETOX_H295R_CORTIC: CeeTox H295R High-throughput Steroidogenesis Assay for Corticosterone (CORTIC) (AID 2283437; active = hit-call score of the fitted dose curve at least 0.9, where 1 is the maximum; inactive = score below 0.9;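 note: corticosterone secreted into medium quantified by mass spectrometry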). To be noted: actives raise or lower the signal. Summed up:
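H295R adrenal cells prestimulated 48 hours with 10 uM forskolin, then exposed 48 hours to chemical in 0.1% DMSO. Corticosterone in medium measured by HPLC-MS/MS after MTBE extraction; MTT viability in the same wells; bidirectional fit versus DMSO.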

The nature of test [6]: CEETOX_H295R_CORTISOL: CeeTox H295R High-throughput Steroidogenesis Assay for Cortisol (AID 2283438; active = hit-call score of the fitted dose curve at least 0.9, where 1 is the maximum; inactive = score below 0.9;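 note: cortisol secreted into medium quantified by LC-MS/MS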). To be noted: actives raise or lower the signal. The method in brief: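 H295R human adrenal cells were prestimulated 48 h with 10 uM forskolin, then exposed 48 h to test chemical (0.1% DMSO final). Medium cortisol was quantified by HPLC-MS/MS after MTBE extraction; bidirectional fitting relative to DMSO baseline.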

Test [7] can be described thus: CEETOX_H295R_DOC: CeeTox H295R High-throughput Steroidogenesis Assay for DOC (AID 2283439; active = hit-call score of the fitted dose curve at least 0.9, where 1 is the maximum; inactive = score below 0.9). The conditions noted are these: actives raise or lower the signal. The method in brief: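 H295R adrenal cells prestimulated 48 h with 10 uM forskolin, then exposed 48 h to test chemical (0.1% DMSO final). Medium 11-deoxycorticosterone extracted with MTBE, quantified by HPLC-MS/MS; bidirectional fit versus DMSO baseline; MTT viability in same wells.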

Test [8] in a line: CEETOX_H295R_ANDR: CeeTox H295R High-throughput Steroidogenesis Assay for Androstenedione (ANDR) (AID 2283436; active = hit-call score of the fitted dose curve at least 0.9, where 1 is the maximum; inactive = score below 0.9). The conditions noted are these: actives raise or lower the signal. Summed up: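 H295R cells, following OECD 456 with minor changes, exposed to chemicals for 48 h. Androstenedione in the medium was quantified by HPLC-MS/MS after MTBE extraction. Fitting was bidirectional versus DMSO; chemicals were diluted until MTT viability was ≥70%.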

The target of test [9] is Estrogen receptor beta (Homo sapiens) (UniProt Q92731). As to the kind of experiment: OT_ER_ERbERb_1440: Odyssey Thera (OT) 24-hour HEK293T Protein-Complementation Assay for Estrogen Receptor-beta/-beta Homodimer (AID 2283380).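 Note: scored as signal increase over DMSO baseline for both agonists and antagonists.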 Summed up:
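HEK293T cells stably expressing ER beta LBD (aa 310-547) homodimer fragment-complementation reporter, dosed 24 h. Cells formaldehyde-fixed, Draq5-stained; gain in nuclear (agonist) or nuclear plus cytoplasmic (antagonist) fluorescence versus DMSO read by laser scanning cytometry.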

The target of test [10] is Bile acid receptor (Homo sapiens) (UniProt Q96RI1). As to the kind of experiment: OT_FXR_FXRSRC1_0480: Odyssey Thera (OT) 8-hour HEK293T Protein-Complementation Assay for Farnesoid X receptor/SRC-1 Co-activator (AID 2283383). Summed up:
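HEK293T cells expressing FXR and SRC-1 fused to reporter fragments were dosed with compound for 8 h; fluorescence from the reconstituted reporter marked co-activator recruitment. Gain of signal was fitted against the DMSO baseline.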

Test [11] shares this target. As to the kind of experiment: OT_FXR_FXRSRC1_1440: Odyssey Thera (OT) 24-hour HEK293T Protein-Complementation Assay for Farnesoid X receptor/SRC-1 Co-activator (AID 2283384). Summed up: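 HEK293T cells were dosed with compound and read 24 h later by fluorescence intensity from protein-fragment complementation reporting FXR/SRC-1 co-activator interaction. Gain of signal was fitted relative to DMSO negative control as baseline.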

Test [12] deals with Peroxisome proliferator-activated receptor gamma (Homo sapiens) (UniProt P37231). As to the kind of experiment: OT_PPARg_PPARgSRC1_0480: Odyssey Thera (OT) 8-hour Protein-Complementation Assay for Peroxisome Proliferator-activated Receptor Gamma / SRC-1 Co-activator (AID 2283387). The method in brief:
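HEK293T transiently transfected with PPARg and SRC-1 fused to Venus YFP fragments, compounds 8 h at 37C. Fixed, Draq5-stained cells imaged; nuclear/cytoplasmic 488 nm fluorescence ratio over at least 350 cells per image; gain fitted versus DMSO.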

Test [13] is described as follows: CEETOX_H295R_ESTRADIOL: CeeTox H295R High-throughput Steroidogenesis Assay for Estradiol (AID 2283440; active = hit-call score of the fitted dose curve at least 0.9, where 1 is the maximum; inactive = score below 0.9;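 note: estradiol secreted into medium quantified by LC-MS/MS after dansyl derivatisation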). The conditions noted are these: actives raise or lower the signal. The method in brief:
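H295R adrenocortical cells were prestimulated with 10 uM forskolin for 48 h, then exposed to test chemical in 0.1% DMSO for 48 h. Medium estradiol was extracted with MTBE, dansyl-derivatized and quantified by HPLC-MS/MS; bidirectional fit versus DMSO.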

Test [14] is described as follows: CEETOX_H295R_ESTRONE: CeeTox H295R High-throughput Steroidogenesis Assay for Estrone (AID 2283441; active = hit-call score of the fitted dose curve at least 0.9, where 1 is the maximum; inactive = score below 0.9;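 note: estrone secreted into medium measured by LC-MS/MS after dansyl derivatization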). The conditions noted are these: actives raise or lower the signal. The method in brief: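 H295R cells; 48 h forskolin (10 uM) prestimulation; 48 h compound exposure, 0.1% DMSO final. Medium estrone: MTBE extraction, dansyl derivatization, HPLC-MS/MS. Bidirectional fit vs DMSO.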

Test [15] has as its target Estrogen receptor (Homo sapiens) (UniProt P03372). As to the kind of experiment: OT_ERa_GFPERaERE_0480: Odyssey Thera (OT) 8-hour HeLa Transcription Induction Assay for Estrogen Receptor (AID 2283381; active = hit-call score of the fitted dose curve at least 0.9, where 1 is the maximum; inactive = score below 0.9). Summed up:
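HeLa cells dosed with compound and imaged by fluorescence microscopy at 8 h; GFP induction from an ERE reporter quantified by high-content image analysis and fitted as gain of signal against DMSO baseline.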

Test [16] has the same target. As to the kind of experiment: OT_ERa_GFPERaERE_0120: Odyssey Thera (OT) 2-hour HeLa Transcription Induction Assay for Estrogen Receptor (AID 2283382). The method in brief: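 HeLa cells were dosed with test chemical and read 2 hours later for GFP-ERα/ERE-linked fluorescent protein induction by fluorescence microscopy. Gain-of-signal was fitted relative to DMSO baseline, quantified by high content image analysis.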

Records with an inconclusive call do not appear. Activity calls are given as the source filed them. Rule for the calls, unless noted: active = hit-call score of the fitted dose curve at least 0.9, where 1 is the maximum; inconclusive = response in the unintended direction; inactive = score below 0.9.

Chain of Peroxisome proliferator-activated receptor gamma (Homo sapiens) (P37231 whole entry, looked up, the tested form may be a part): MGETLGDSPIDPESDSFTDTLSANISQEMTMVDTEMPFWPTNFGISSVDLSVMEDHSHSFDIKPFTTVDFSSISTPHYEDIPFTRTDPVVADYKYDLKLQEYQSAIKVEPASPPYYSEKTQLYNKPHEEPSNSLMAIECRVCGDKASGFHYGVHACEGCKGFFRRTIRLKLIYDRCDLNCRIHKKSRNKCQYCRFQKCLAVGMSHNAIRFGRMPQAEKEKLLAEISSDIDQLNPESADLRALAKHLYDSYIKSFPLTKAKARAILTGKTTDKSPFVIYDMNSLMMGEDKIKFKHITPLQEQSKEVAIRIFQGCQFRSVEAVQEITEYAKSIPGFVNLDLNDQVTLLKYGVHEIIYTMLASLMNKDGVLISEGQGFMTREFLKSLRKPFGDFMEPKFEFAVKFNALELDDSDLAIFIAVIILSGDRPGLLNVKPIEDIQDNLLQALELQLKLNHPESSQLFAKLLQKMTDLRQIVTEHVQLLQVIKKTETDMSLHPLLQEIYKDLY
Chain of Bile acid receptor (Homo sapiens) (Q96RI1 whole entry, looked up, the tested form may be a part): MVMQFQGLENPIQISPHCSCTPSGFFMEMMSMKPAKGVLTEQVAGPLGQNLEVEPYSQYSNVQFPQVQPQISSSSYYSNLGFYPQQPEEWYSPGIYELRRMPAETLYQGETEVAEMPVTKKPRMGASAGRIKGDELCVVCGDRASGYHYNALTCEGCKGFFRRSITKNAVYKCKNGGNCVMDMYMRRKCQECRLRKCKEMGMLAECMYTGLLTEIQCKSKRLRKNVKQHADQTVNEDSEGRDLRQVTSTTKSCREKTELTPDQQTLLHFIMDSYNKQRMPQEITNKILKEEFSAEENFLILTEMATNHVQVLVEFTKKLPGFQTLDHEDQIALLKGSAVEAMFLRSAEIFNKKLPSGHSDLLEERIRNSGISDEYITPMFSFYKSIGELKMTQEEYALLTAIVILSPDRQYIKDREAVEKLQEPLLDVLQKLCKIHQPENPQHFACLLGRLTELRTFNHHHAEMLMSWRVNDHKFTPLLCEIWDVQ
Chain of Estrogen receptor beta (Homo sapiens) (Q92731 whole entry, looked up, the tested form may be a part): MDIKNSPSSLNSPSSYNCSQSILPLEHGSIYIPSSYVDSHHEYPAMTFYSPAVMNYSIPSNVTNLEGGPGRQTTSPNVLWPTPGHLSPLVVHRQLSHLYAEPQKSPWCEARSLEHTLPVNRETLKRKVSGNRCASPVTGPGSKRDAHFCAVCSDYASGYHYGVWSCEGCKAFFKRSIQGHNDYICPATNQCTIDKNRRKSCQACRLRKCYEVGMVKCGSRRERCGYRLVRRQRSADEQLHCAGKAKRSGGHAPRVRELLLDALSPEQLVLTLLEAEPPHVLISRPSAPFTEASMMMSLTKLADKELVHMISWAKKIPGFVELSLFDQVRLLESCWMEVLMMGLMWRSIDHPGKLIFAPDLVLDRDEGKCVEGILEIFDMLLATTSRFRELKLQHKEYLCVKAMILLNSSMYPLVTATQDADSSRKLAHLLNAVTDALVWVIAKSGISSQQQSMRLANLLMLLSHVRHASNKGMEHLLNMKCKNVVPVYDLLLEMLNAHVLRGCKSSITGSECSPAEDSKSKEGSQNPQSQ
Chain of Retinoic acid receptor RXR-alpha (Homo sapiens) (P19793 whole entry, looked up, the tested form may be a part): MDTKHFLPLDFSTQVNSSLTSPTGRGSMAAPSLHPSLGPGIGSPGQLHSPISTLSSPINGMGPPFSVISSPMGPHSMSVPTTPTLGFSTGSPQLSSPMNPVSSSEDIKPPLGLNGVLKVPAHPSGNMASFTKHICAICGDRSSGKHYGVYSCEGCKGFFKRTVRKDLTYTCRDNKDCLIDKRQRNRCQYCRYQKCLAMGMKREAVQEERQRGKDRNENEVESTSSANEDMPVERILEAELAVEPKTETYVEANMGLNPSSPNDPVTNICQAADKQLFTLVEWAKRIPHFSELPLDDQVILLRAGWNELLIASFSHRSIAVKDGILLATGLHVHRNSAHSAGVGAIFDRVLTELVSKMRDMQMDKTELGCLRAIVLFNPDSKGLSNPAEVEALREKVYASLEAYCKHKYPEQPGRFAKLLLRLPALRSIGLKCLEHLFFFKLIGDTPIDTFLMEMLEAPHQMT
Chain of Estrogen receptor (Homo sapiens) (P03372 whole entry, looked up): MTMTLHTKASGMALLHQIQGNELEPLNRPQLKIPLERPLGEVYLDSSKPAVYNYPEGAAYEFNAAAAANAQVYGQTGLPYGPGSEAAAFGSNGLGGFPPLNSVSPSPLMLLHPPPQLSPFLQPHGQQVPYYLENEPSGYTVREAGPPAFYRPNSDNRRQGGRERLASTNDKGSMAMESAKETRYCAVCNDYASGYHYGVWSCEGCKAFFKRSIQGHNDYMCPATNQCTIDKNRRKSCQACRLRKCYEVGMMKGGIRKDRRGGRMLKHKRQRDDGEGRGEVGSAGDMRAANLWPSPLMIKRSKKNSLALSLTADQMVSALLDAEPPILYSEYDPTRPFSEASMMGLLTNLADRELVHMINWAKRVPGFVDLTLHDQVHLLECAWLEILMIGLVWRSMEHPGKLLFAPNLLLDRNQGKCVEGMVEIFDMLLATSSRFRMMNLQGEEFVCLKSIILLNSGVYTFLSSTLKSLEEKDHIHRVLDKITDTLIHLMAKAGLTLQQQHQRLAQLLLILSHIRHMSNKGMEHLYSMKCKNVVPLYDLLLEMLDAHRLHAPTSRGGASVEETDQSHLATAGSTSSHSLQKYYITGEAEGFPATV

With `O=c1[nH]c(=O)n(Cl)c(=O)n1Cl`, the molecule was called inactive in test [1] and in [2].
As for `C[C@]12CC[C@@H](O)C[C@@H]1CC[C@@H]1[C@@H]2CC[C@]2(C)C(=O)CC[C@@H]12`, the molecule was classed as inactive in [3] and in test [6]. The concentration at half-maximal activity (AC50) in test [4] was 1.87 µM (active); in [5], 1.98 µM (active); in [7], 2.64 µM (active).
For the molecule `O=c1nc(O)n(Cl)c(=O)n1Cl`, the molecule was called inactive in [1] and in test [2].
Consider `OC(Cc1ccccc1Cl)(Cn1[nH]cnc1=S)C1(Cl)CC1` (centres undefined), for which the call in test [3], in test [4], in [8], in test [5], in test [6] and in test [7] was inactive.
As for `Cc1cc(Cl)ccc1O`, the AC50 is 63.8 µM (active) in test [9] and 28.3 µM (active) in test [4]. In addition, the call in test [10], in [11], in [2], in test [3], in [5] and in test [6] was inactive. Also, the molecule was classed as inactive in test [7].
With `O=C(CBr)c1ccc(O)cc1`, the result in test [9], in test [10], in test [11], in test [1], in [12] and in [2] was inactive.
As to `Clc1cccc(Cl)c1`, the molecule was called inactive in [9], in [1], in [12] and in [2].
For `Cc1cc(C)cc(C)c1`, the molecule was called inactive in test [9], in [1], in test [3] and in test [4].
Regarding `CC(C)(C)c1ccccc1O`, the call in test [9], in test [1], in [2], in [3], in test [4] and in [5] was inactive. Moreover, the molecule was classed as inactive in test [6] and in [7].
Regarding `Nc1ncn[nH]1`, the outcome in test [9], in test [10], in [1] and in [2] was inactive.
Consider `Clc1cccc(Cl)c1Cl`, for which the molecule was called inactive in test [1] and in [2].
As for `OCCCCO`, the call in test [10], in test [11], in test [1] and in test [2] was inactive.
Consider `OCCN(CCO)CCO`, for which, in test [1], the outcome was inactive.
For `CCOP(=S)(OCC)O/N=C(\C#N)c1ccccc1`, the concentration at half-maximal activity (AC50) in [9] was 50 µM (active); in [10], 32.5 µM (active); in test [5] it was 13.8 µM (active); in [6], 87.8 µM (active); in [7] it was 40.4 µM (active). Besides, the result in [11], in test [1], in test [2], in [3] and in test [4] was inactive.
`CC(C)(COCC1CO1)COCC1CO1` (centres undefined): the call in [3], in test [4], in test [5], in [6], in test [7] and in test [13] was inactive. For the same molecule, the molecule was called inactive in [14].
For the molecule `COc1ccc(N)cc1`, the figures for the AC50 in test [1] and in test [4] were 13.8 µM (active) and 31.7 µM (active), respectively. The call in [2], in test [3], in [5], in test [6] and in test [7] was inactive.
For the molecule `COC(=O)Nc1cccc(OC(=O)Nc2cccc(C)c2)c1`, the molecule was classed as inactive in [9], in [11], in test [1], in [2], in test [4] and in test [5]. In test [6], the result was inactive. Also, the AC50 was 4.29 µM (active) in test [3] and 19.8 µM (active) in test [7].
With `COc1nn(C(=O)NS(=O)(=O)c2ccccc2OC(F)(F)F)c(=O)n1C`, the molecule was classed as inactive in test [9], in test [11], in [1] and in test [2].
For the molecule `COc1ccccc1N`, the molecule was classed as inactive in test [1] and in test [2].
For `O=[N+]([O-])c1ccccc1O`, the outcome in [9], in [1] and in test [2] was inactive.
For `Cc1ccccc1OP(=O)(Oc1ccccc1C)Oc1ccccc1C`, the outcome in test [3], in test [4], in test [8], in test [5], in test [6] and in test [7] was inactive.
For the molecule `C=CCN=C=S`, the molecule was classed as inactive in [15], in test [16], in test [10] and in [2].

What is called AC50 is the concentration giving half of the maximal activity seen.
